Assay outcomes as filed in PubChem BioAssay.
Pf apPOL inh: Pf-apPOL inhibitors, biochemical, fluorescence; 210,000 compounds, 0.25% hits; AID 1794808, 2022; inhibition, % at 10 µM; Plasmodium falciparum apicoplast DNA polymerase (apPOL); Recombinant Pf-apPOL, molecular beacon fluorescence, 1.5 h
mHTT CaM bind: mutant huntingtin-calmodulin interaction inhibitors – biochemical, AlphaScreen, primary screen; 190,000 compounds, 3.6% hits; inhibition, % at 15 µM; AID 1671202, 2021; P42858; AlphaScreen His-mHTT/GST-CaM binding, luminescence;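 note: 0% = both proteins with DMSO and 100% = one protein alone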
Numbers without * were called inactive; i = inactive; x = no result given. Compounds with a hit are over-represented: about 3.6% of the library has one in this group of screens. Cut-off read from the data, not from the text of the source: active = inhibition above about 50%; inactive = the rest.

SMILES | Pf apPOL inh | mHTT CaM bind
COc1ccc(Cl)cc1S(=O)(=O)NCC(c1cccn1C)N1CCCC1 (configuration not stated) | -7 | -2
COc1ccc2ccc(=O)oc2c1OC | x | -2
Cc1ccc(C(=O)N2CCC(CC(=O)NCCN3CCCC3)CC2)cc1 | 0 | 6
CN(C)S(=O)(=O)c1ccc(-c2nnc(NC(=O)C3=COCCO3)o2)cc1 | -1 | -4
CC1=C/C(=C\c2ccc(-c3ccccc3[N+](=O)[O-])o2)C(=O)O1 | 0 | 51*
O=C(NCC(O)c1ccc(C(F)(F)F)cc1)C(c1ccccc1)c1ccccc1 (configuration not stated) | -6 | 86*
CC(CO)C1CCC2C3CC(O)C45CC4CCC5(C)C3CCC12C (configuration not stated) | -4 | -2
N#CC1=C(N)Oc2n[nH]c(-c3ccc(Cl)c(Cl)c3)c2C1c1ccc(O)c(O)c1 (configuration not stated) | 0 | 99*
CSc1ccc(C2Oc3nc(SC)nnc3-c3ccccc3N2C(C)=O)cc1 (configuration not stated) | -1 | 35
O=C(c1ccc2c(c1)C1C=CCC1C(c1ccc(Cl)cc1)N2)N1CCOCC1 (configuration not stated) | -1 | 83*
CCc1c(C)c(C#N)c2nc3ccccc3n2c1NCCOC | 0 | -3
CC(Oc1ccccc1Cl)C(=O)NCCn1nc(-n2cccn2)ccc1=O (configuration not stated) | -10 | -9
COc1ccc(NC(=O)CN2CCC(C(=O)NCCn3ncccc3=O)CC2)cc1OC | 2 | 0
O=C(CCS(=O)(=O)c1ccc(Cl)cc1)Nc1ccc(Br)cc1F | 5 | -5
CN1CCN(C2C3CC4CC(C3)CC2C4)CC1 (configuration not stated) | 2 | -3
COc1ccc2c(c1)-c1c(ssc1=S)C(C)(C)N2 | x | 88*
Cc1cc(C)c2c(N3CCSCC3)nc(C(=O)N(C)C)nc2n1 | -3 | -9
O=C(O)CCNCc1ccccc1 | -2 | -2
Nc1nc(NC(=O)c2ccc([N+](=O)[O-])cc2)nn1-c1ccccc1 | -7 | -4
O=[N+]([O-])c1ccc(N2CCCC2)cc1N1CCN(Cc2ccccc2)CC1 | -4 | 53*
COc1ccc(/C=C2/C(=O)N(c3ccccc3)N=C2C)cc1Br | 2 | 20
c1coc(CNc2nc(-c3ccncc3)nc3c2CCC3)c1 | -3 | -1
O=C(c1ccc2ncccc2c1)N1CCc2nc3cc(-c4ccccc4)[nH]n3c(=O)c2C1 | 96* | 99*
COc1ccc(Cl)cc1NC(=O)N1CCN(c2ccc(-c3ccco3)nn2)CC1 | 15 | 64*
COc1ccc(C2CC(C(F)(F)F)n3nc(C(=O)Nc4cccnc4)cc3N2)cc1 (configuration not stated) | 55* | 14
SMILES | Pf apPOL inh | mHTT CaM bind
CN1CCN(CCC2CCCCN2C(=O)c2ccccc2)CC1 (configuration not stated) | -5 | 2
COc1ccc(N(CC(=O)Nc2ccc3c(c2)OCO3)S(=O)(=O)c2ccccc2)c(OC)c1 | -8 | 9
COc1ccc(N(CC(=O)Nc2ccc(Oc3ccccc3)cc2)S(C)(=O)=O)cc1OC | -8 | 52*
CC(=O)NC(c1cccc([N+](=O)[O-])c1)c1ccc2cccnc2c1O (configuration not stated) | 1 | 100*
COc1ccc(C(C[N+](=O)[O-])c2c(O)cc(C)oc2=O)cc1 (configuration not stated) | 1 | 6
COc1ccccc1N1CCN(CC(O)COc2ccc(Cl)c(C)c2)CC1 (configuration not stated) | 2 | 99*
Cc1cccc(N2CCN(C(=O)C3CC(=O)N(c4cccc(NC(=O)C(C)C)c4)C3)CC2)c1 (configuration not stated) | -3 | 24
CNC(=O)NNC(=O)c1onc(-c2c(Cl)cccc2Cl)c1C(=O)OC | -11 | x
Cc1ccsc1C(O)CNC(=O)c1ccccc1C(F)(F)F (configuration not stated) | -7 | -9
CCCNc1cc(N2CCC(CCC(=O)NCc3cc(F)ccc3F)CC2)ncn1 | -7 | 6
Nc1ccc(-c2nc3ccc(N)cc3[nH]2)cc1 | -8 | 22
S=c1sc2c(Cl)ncnc2n1-c1ccccc1 | x | 83*
CCOc1ccc(N=C(C)C2=C(O)c3ccccc3C2=O)cc1 | -8 | 5
O=C(Cc1csc(NC(=O)c2ccsc2)n1)Nc1cccnc1 | -5 | 1
Cc1cccc(NC(=O)N2CCC3(CC2)Nc2cc(F)ccc2-n2cccc23)c1C | -3 | 40
N#C/C(=C\c1ccc(-c2cc(Cl)cc(Cl)c2)o1)c1nn(CCO)c(N)c1C#N | -5 | 58*
Cc1ccc(C(=O)N2CCC(n3c(-c4ccco4)nc4cccnc43)C2)cc1C (configuration not stated) | -4 | 72*
Cc1ccc(-c2ccc(CN3C(CC(C)C)C(=O)N(Cc4cn(CCC5OCCO5)nn4)CCS3(=O)=O)cc2)cc1 (configuration not stated) | -13 | 23
CCOc1ccc(/C=C2\N=C(c3cc([N+](=O)[O-])cc([N+](=O)[O-])c3)OC2=O)cc1 | 0 | 56*
O=C(Nc1cc(Br)cc2cccnc12)c1ccccc1Br | -5 | -4
O=C1NN(c2ccccc2)C(=O)C2C(c3ccccc3)C=CC(c3ccccc3)C12 (configuration not stated) | 2 | 24
COc1cc(C2C3=C(CCCC3=O)NC3=C2C(=O)c2ccccc23)ccc1O (configuration not stated) | -16 | 22
CSc1nc(C2CC2)cc(-c2ccccc2)c1C#N | -2 | -49
COc1ccc(C2CC(=O)n3nc(-c4ccc(F)cc4)nc3S2)cc1OC (configuration not stated) | -5 | -1
Cn1ncc(N2CCCC(C(=O)Nc3ccc4c(c3)OCO4)C2)cc1=O (configuration not stated) | 21 | 72*
SMILES | Pf apPOL inh | mHTT CaM bind
Fc1cccc(CN2CCc3nc(N4CCN(c5ncccn5)CC4)ncc3C2)c1 | -3 | 100*
O=C(CSc1n[nH]c(-c2ccccc2)n1)Nc1ccccc1[N+](=O)[O-] | -1 | 12
CC(C)NC(=O)CCc1cccc2[nH]ccc12 | 0 | -4
C#CCOc1ccc(C#N)cc1 | -3 | x
COc1ccc(OC)c(NC(=O)c2c(NCc3ccncc3)sc3c2CCC(C)C3)c1 (configuration not stated) | -18 | 72*
c1ccc(C2=NCCn3cccc32)cc1 | -6 | -4
O=C1N(Cc2ccccc2F)c2ccccc2C12OCCCO2 | -7 | -28
O=C1C=C(c2ccccc2)C(=O)C=C1Cl | 50* | x
CS(=O)(=O)Nc1ccc(Cl)c2cccnc12 | -3 | 86*
Fc1ccc(-c2cc3n(n2)CCCN(Cc2cccc(F)c2)C3)cc1 | -5 | 92*
Clc1ccc(OCc2noc(COc3ccc(Cl)cc3Cl)n2)c(Cl)c1 | -4 | x
COc1ccc(-c2ccc(CN3C(C(C)C)C(=O)N(Cc4cn(CCC5OCCO5)nn4)CCS3(=O)=O)cc2)cc1OC (configuration not stated) | 8 | 49
